Gli-Sufu block: antagonists of Gli-Sufu signaling; Sufu-KO-LIGHT fibroblasts, Gli luciferase reporter luminescence; inhibition, % at 5 µM; hit rate 0.74% among 340,000;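 active = inhibition above about 55%, limit read from the data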;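 note: 0% = DMSO-treated cells and 100% = wells with medium but no cells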
COUP-TFII inh: blocks human COUP-TFII nuclear receptor; HEK293T NGFI-A luciferase reporter, luminescence; inhibition, % at 8.6 µM; hit rate 0.7% among 370,000; P24468;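 active = inhibition above a per-plate cutoff, mean inhibition of test wells between control levels plus 3 SD, cut at about 38% in these data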;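 note: cells cotransfected with COUP-TFII expression vector driving the NGFI-A reporter; 0% = median of COUP-TF2 test wells and 100% = reporter-only cells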
Target sequence (P24468 whole entry, looked up): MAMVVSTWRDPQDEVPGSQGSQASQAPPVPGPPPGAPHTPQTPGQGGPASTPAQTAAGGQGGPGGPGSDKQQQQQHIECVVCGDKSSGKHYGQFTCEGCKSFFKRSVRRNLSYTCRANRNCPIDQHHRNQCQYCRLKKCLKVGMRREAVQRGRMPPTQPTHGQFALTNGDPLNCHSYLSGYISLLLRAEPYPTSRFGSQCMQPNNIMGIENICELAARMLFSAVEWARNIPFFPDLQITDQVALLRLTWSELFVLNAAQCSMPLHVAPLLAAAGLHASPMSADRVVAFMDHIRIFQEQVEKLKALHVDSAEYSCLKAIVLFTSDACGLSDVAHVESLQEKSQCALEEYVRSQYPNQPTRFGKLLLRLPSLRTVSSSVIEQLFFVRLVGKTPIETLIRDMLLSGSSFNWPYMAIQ
Cardio protect: modulators protecting cardiomyocytes from myocardial damage; hit rate 0.63% among 360,000; H9c2 cardiomyocytes, H2O2 injury protection, ATPLite, 2 h; protection from H2O2 cell death, % at 20 µM; AID 588492;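 active = compounds giving at least 50% protection of heart cells from peroxide-induced death in the single-dose screen, raw or plate-pattern-corrected value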;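 note: 0% = DMSO wells with peroxide and 100% = DMSO wells without peroxide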
TAG inh: reduces triacylglycerol accumulation in H9c2 cells; Nile Red lipid (TAG) fluorescence; cells loaded with 200 µM oleic acid; inhibition, % at 12.5 µM; hit rate 0.66% among 230,000;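 active = pattern-corrected inhibition of lipid staining of at least 50% with the nuclear-stain viability signal not falling by more than 50%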;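 note: 0% = DMSO wells and 100% = triacsin C control wells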
697 NFkB inh: lowers PMA/ionomycin-induced NF-kB signal in 697 B cells; inhibition, % at 4 µM; AID 435022; 697 B-cell NF-kB luciferase reporter, 16 h; hit rate 0.33% among 330,000; in the data active = inhibition above about 35%
Jurkat NFkB inh: lowers PMA/ionomycin-induced NF-kB signal in Jurkat cells. AID 435003. inhibition, % at 4 µM. PMA/ionomycin-induced NF-kB luciferase reporter, luminescence. hit rate 0.53% among 330,000; in the data active = inhibition above about 50%
VP16 Luc counter: counter-screen for COUP-TFII antagonists: inhibitors of VP16; shares compounds with COUP-TFII inh; HEK293 Gal4-VP16 luciferase reporter, luminescence; inhibition, % at 8.5 µM; hit rate 25% among 2,500; in the data active = inhibition above about 13%
NR2F2 inh conf: confirmation of human COUP-TFII (NR2F2) inhibitors; AID 687008; HEK293 NGFI-A luciferase reporter, luminescence; hit rate 45% among 2,500; shares compounds with COUP-TFII inh; inhibition, % at 8.5 µM;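 active = mean inhibition over three repeats above a set limit taken from the earlier primary screen, cut at about 38% in these data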;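 note: 100% = cells given the luciferase reporter alone without the COUP-TF2 vector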
* = called active by the depositor; x = no result shown. This is a sample that favours compounds with a hit; in the whole collection about 2.6% have one here.

SMILES | Gli-Sufu block | COUP-TFII inh | Cardio protect | TAG inh | 697 NFkB inh | Jurkat NFkB inh | VP16 Luc counter | NR2F2 inh conf
CC1CCC2(CCC(=O)N2CCCOC(=O)NC(C)(C)C)CC1 (stereo not drawn) | x | -4 | x | x | x | x | x | x
COC(=O)Cn1cnc2c(NC(=O)c3ccccc3)ncnc21 | x | -3 | x | x | x | x | x | x
CCCCOc1ccc(C(=O)NC2CCCCN(Cc3ccc(C)cc3)C2=O)cc1 (stereo not drawn) | x | 40* | x | x | x | x | -12 | 25
CSc1ccc(NC(=O)Nc2cccn(Cc3ccccc3F)c2=O)cc1 | -33 | 39* | -19 | 0 | -41 | 6 | -73 | -8
O=C(NC1CCCCN(Cc2cccc(C(F)(F)F)c2)C1=O)c1ccc(Cl)c(Cl)c1 (stereo not drawn) | x | -15 | x | x | x | x | x | x
CCc1nc2ccc(C(=O)Nc3cc(-c4ccccc4)ccc3OC)cn2c1N(C)Cc1nccs1 | x | 50* | 75* | 1 | x | x | 6 | 21
CN(C)S(=O)(=O)N1CCC(Oc2cccc(C(=O)NC3CCCCC3)c2)CC1 | 42 | 57* | -6 | x | -28 | 29 | -4 | 40*
O=C(O)c1ccc(-c2noc(-c3cccc(F)c3)n2)cc1 | -38 | -25 | -3 | -10 | -125 | -54 | x | x
Cc1c(C(=O)NCc2ccc(C(C)C)cc2)sc(=O)n1Cc1ccc(S(=O)(=O)N(C)C)cc1 | x | 68* | -9 | -48 | x | x | 7 | 64*
CCc1ccc(-c2nc(CN3CCCC(C(=O)NCCc4ccc(OC)c(OC)c4)C3)c(C)o2)cc1 (stereo not drawn) | 1 | 49* | 0 | x | -61 | 7 | 3 | 14
CCC(C#Cc1ccccc1)NCc1ccc(OC)cc1OC (stereo not drawn) | x | 5 | x | x | x | x | x | x
CC(CC(=O)Nc1ccc(Cl)c(S(=O)(=O)N2CCOCC2)c1)c1ccccc1 (stereo not drawn) | 46 | 63* | -11 | -2 | -18 | 36 | 4 | 51*
CO[C@H]([C@H](C)/C=C/N(C)C=O)[C@@H](C)C(=O)CC[C@H](C)[C@H](O)[C@H](C)[C@H]1OC(=O)/C=C/C(C)=C/C[C@H](O)C[C@@H]2C=CC[C@@H](C[C@H](OC)[C@@]3(CO3)[C@@H](OC)C[C@@H](OC)[C@@H]1C)O2 | x | 6 | x | x | x | x | x | x
CN1CC=C(c2ccccc2)N(c2ccc(Cl)cc2)C1=O | x | -22 | x | x | x | x | x | x
CC(=NCc1ccco1)c1c(C)[nH]n(-c2nc3ccccc3s2)c1=O | 28 | 62* | -11 | x | -201 | -54 | -125 | -23
COc1ccc(/C=C2\CCOC2=O)cc1 | 4 | -14 | 4 | 0 | -3 | -1 | x | x
O=C(Nc1ccccc1O)c1ccc(NS(=O)(=O)c2cccc3cccnc23)cc1 | 33 | 40* | 21 | x | -246 | 19 | -43 | 38*
COc1ccccc1CO/N=C/NC(=O)c1c(OC)ccnc1Oc1ccc(F)cc1 | -1 | 14 | 14 | x | -11 | -7 | x | x
CCCCOc1ccc(C(=O)NC2CCCCN(Cc3cccc(C(F)(F)F)c3)C2=O)cc1 (stereo not drawn) | x | 26 | x | x | x | x | x | x
COc1cccc(NC(=O)c2cc(-c3cccnc3)nc3c(Cl)cccc23)c1 | 4 | 7 | 21 | x | -7 | 11 | x | x
CC(=O)Nc1ccc(Nc2cc(C)nc3c(-c4ccccc4)cnn23)cc1 | -8 | 42* | 2 | x | x | x | -17 | 43*
CCC(C)NC(=S)Nc1ccc(C(=O)OC)cc1 (stereo not drawn) | 8 | 39* | -21 | -20 | -32 | 15 | -37 | -13
O=C(c1cc(COc2c(F)cccc2F)on1)N1CCC(c2ccncc2)CC1 | 47 | 60* | -22 | -8 | -11 | 31 | 5 | 47*
Cc1cc(C)n(-c2ccc(C(=O)Nc3ccc(S(=O)(=O)NCc4ccco4)cc3)cc2)n1 | -9 | 75* | -38 | 5 | 9 | 34 | 24* | 71*
CN1[C@@H](Cc2ccccc2)COc2cc(N3CCCC3)ccc2S1(=O)=O | x | 27 | x | x | x | x | x | x
SMILES | Gli-Sufu block | COUP-TFII inh | Cardio protect | TAG inh | 697 NFkB inh | Jurkat NFkB inh | VP16 Luc counter | NR2F2 inh conf
Cc1ccsc1C=Nn1c(-c2n[nH]c3c2CCC3)n[nH]c1=S | x | 3 | x | x | x | x | x | x
Cc1ccc(C=C2SC(=S)N(CCCC(=O)Nc3cccc(C(=O)O)c3)C2=O)cc1 | x | 23 | -14 | -2 | x | x | x | x
Cc1ccccc1S(=O)(=O)N1CCCc2nc(-c3ccc(F)cc3)ccc21 | x | 4 | x | x | x | x | x | x
CC(c1ccc(F)cc1)n1cc(C(=O)NCc2ccccn2)nn1 (stereo not drawn) | -6 | 0 | -1 | x | 17 | -7 | x | x
COc1cccc(NC(=S)N(Cc2cccc(Br)c2)CC2CCC(C(=O)O)CC2)c1 (stereo not drawn) | 4 | 39* | 6 | -2 | 19 | -1 | -5 | 7
CCc1ccc(-c2cn3nc(C)c(C)nc3n2)cc1 | -17 | 47* | -13 | x | -126 | -133 | -42 | -13
O=C(c1cc(COc2ccc3ncccc3c2)on1)N1CCC[C@H]1CO | 42 | 38* | -21 | -24 | -28 | 8 | -30 | 24
O=C(COc1ccc(C(=O)c2ccccc2)cc1)Nc1cccnc1 | -13 | 66* | -11 | x | 2 | 41 | 6 | 60*
CCOc1ccc(CCNC(=O)c2cc3sccc3n2Cc2ccccc2)cc1OCC | x | 40* | x | x | x | x | -5 | 18
COc1ccc(-c2nsc3c(N4CCCCC4)ncnc23)cc1 | 41 | 57* | -8 | -17 | -217 | -3 | 3 | 63*
CCC(C)NC(=O)CNc1nnnn1-c1ccccc1 (stereo not drawn) | x | -15 | x | x | x | x | x | x
COc1ccc(OC)c(CC(=O)Nc2ccc3c(c2)c(=O)n(C)n3Cc2cccc(C(F)(F)F)c2)c1 | x | 83* | 4 | 10 | x | x | -9 | 5
COc1cccc(-c2cnc3c(NC(C)=O)cc(-c4ccc(OC)c(OC)c4)cn23)c1 | x | -15 | 26 | -6 | x | x | x | x
Cc1cc(-c2ccccc2)nc2oc3c(c12)NC(=O)CN(c1ccccc1)C3=O | -2 | 7 | 5 | -2 | 9 | 1 | x | x
CCOc1ccccc1C(=O)Nc1ccc(C(=O)NCC2COc3ccccc3O2)cc1 (stereo not drawn) | x | 7 | x | x | x | x | x | x
COc1ccccc1NS(=O)(=O)c1ccc(C)c(NC(=O)c2ccc(S(=O)(=O)N3CCCCCC3)cc2)c1 | 37 | 41* | -3 | x | -21 | 17 | 2 | 29
S=C(Nc1ccccc1Cl)OCCN1CCCC12CCC(c1ccccc1)CC2 (stereo not drawn) | x | 14 | x | x | x | x | x | x

Compound activity: PubChem BioAssay, several laboratories
